# In publication PMC7862700, “An all-to-all approach to the identification of sequence-specific readers for epigenetic DNA modifications on cytosine”:
# Assays:
# Assay in all cases: DAPPL (digital affinity profiling via proximity ligation, sequencing); 10 mM Tris-HCl pH 7.5, 50 mM NaCl, 1 mM DTT, 4% glycerol, room temperature, 30 min; GST-TFs on glutathione beads, 16-mer random dsDNA library, 0.1% formaldehyde crosslink after washing; high values mean tight binding
# Conditions in all cases: protein: recombinant; tags: N-terminal GST; dsDNA, one strand shown
# FEV = target: T1, FEV (Homo sapiens, UniProt Q99581 1-238)
# T1 sequence: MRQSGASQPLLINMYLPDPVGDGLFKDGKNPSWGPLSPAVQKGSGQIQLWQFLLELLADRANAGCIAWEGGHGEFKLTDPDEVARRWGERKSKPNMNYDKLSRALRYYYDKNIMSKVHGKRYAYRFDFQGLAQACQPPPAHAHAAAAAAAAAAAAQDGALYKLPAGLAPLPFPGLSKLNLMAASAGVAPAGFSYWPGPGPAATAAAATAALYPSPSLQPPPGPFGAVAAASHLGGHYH
# How it was run: (§1)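 Pools of DNA-barcoded human transcription factors, expressed in yeast as GST fusions on glutathione beads and combined with a tag-only sample, were incubated with 200 nmole of a 16-mer random double-stranded DNA library. Incubation took 30 min at room temperature in Tris/NaCl/DTT/glycerol buffer and was followed by washing, 0.1% formaldehyde crosslinking, proximity ligation (BsaI/T4 ligase, 1 h, 37 °C), PCR amplification and sequencing on an Illumina NextSeq500. Binding signal is the ratio of a hexamer's read frequency for a factor to its frequency for the tag-only sample.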
# ETV5 = ETV5 (Homo sapiens, UniProt P41161 1-510)
# ETV5, sequence (P41161 whole entry): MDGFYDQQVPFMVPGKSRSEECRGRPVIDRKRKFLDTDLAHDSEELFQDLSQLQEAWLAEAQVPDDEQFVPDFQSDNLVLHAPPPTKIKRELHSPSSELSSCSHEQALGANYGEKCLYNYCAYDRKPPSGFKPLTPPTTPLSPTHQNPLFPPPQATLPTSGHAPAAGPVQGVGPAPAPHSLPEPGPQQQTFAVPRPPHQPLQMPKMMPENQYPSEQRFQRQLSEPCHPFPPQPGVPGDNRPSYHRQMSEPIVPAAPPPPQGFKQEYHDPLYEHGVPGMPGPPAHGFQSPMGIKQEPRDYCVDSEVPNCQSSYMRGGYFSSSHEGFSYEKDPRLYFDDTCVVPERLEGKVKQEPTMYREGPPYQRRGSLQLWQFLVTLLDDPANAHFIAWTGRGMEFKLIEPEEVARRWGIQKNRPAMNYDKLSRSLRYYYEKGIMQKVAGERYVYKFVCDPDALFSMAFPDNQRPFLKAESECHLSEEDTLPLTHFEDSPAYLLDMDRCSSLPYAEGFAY
# How it was run: as §1
# SPIC = target: T2, SPIC (Homo sapiens, UniProt Q8N5J4 1-248)
# T2 sequence: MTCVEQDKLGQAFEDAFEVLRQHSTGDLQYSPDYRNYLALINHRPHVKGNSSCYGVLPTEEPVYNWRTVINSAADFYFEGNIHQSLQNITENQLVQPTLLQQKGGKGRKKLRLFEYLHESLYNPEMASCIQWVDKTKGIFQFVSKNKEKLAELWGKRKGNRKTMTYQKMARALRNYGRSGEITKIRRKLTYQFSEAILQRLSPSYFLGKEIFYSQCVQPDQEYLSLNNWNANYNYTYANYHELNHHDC
# How it was run: as §1
# ELF4 = ELF4 (Homo sapiens, UniProt Q99607 1-663)
# ELF4, sequence (Q99607 whole entry): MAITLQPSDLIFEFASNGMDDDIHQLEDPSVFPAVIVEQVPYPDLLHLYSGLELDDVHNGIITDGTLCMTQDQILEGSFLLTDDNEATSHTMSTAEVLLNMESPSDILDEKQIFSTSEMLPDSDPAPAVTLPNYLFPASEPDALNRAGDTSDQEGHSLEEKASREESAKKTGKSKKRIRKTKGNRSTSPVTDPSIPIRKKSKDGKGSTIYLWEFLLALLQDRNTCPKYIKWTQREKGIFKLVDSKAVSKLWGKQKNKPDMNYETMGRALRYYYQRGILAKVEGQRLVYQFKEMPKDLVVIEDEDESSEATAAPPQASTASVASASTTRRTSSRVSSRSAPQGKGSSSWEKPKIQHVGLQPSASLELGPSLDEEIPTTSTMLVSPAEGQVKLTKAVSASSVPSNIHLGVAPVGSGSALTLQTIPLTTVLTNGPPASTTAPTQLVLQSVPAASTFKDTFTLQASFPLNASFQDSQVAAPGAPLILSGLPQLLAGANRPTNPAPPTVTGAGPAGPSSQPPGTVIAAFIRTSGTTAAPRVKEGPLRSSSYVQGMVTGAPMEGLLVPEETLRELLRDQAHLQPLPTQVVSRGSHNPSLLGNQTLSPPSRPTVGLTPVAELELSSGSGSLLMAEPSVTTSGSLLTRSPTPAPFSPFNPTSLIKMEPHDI
# How it was run: as §1
# ELK4 = target: T3, ELK4 (Homo sapiens, UniProt P28324-2 1-405)
# T3 sequence: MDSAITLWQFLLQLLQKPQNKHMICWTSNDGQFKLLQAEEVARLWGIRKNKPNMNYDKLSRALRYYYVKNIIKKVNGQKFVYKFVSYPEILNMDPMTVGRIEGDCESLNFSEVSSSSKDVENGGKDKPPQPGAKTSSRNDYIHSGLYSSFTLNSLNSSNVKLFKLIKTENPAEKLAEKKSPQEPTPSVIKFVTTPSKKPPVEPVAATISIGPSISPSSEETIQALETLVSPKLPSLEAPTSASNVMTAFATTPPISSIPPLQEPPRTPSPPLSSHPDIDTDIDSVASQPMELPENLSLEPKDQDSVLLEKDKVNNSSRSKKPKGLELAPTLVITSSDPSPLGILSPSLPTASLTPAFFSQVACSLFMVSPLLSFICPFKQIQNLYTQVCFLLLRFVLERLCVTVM
# How it was run: as §1
# ETV2 = target: T4, ETV2 (Homo sapiens, UniProt O00321 1-342)
# T4 sequence: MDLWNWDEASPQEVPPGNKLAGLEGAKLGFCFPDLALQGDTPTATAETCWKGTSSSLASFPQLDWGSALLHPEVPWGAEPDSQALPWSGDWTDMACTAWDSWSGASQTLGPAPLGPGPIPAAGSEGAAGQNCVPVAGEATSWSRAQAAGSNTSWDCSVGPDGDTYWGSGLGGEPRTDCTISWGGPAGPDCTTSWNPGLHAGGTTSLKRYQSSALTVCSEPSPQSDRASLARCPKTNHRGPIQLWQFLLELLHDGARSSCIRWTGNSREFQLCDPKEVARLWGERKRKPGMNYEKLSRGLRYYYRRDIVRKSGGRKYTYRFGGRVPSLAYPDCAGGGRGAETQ
# How it was run: as §1
# ELF3 = target: T5, ELF3 (Homo sapiens, UniProt P78545 1-371)
# T5 sequence: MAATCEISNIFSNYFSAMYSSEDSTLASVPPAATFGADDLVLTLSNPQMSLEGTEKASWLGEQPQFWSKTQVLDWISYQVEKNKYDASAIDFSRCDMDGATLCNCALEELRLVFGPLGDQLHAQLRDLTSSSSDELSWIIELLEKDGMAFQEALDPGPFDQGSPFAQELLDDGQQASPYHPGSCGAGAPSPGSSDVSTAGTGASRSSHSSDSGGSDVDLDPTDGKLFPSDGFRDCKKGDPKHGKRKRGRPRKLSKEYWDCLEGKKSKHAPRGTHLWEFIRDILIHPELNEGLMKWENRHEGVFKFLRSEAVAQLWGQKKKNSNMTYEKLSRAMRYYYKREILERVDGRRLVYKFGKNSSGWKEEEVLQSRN
# How it was run: as §1
# ETV1 = ETV1 (Homo sapiens, UniProt P50549 1-477)
# ETV1, sequence (P50549 whole entry): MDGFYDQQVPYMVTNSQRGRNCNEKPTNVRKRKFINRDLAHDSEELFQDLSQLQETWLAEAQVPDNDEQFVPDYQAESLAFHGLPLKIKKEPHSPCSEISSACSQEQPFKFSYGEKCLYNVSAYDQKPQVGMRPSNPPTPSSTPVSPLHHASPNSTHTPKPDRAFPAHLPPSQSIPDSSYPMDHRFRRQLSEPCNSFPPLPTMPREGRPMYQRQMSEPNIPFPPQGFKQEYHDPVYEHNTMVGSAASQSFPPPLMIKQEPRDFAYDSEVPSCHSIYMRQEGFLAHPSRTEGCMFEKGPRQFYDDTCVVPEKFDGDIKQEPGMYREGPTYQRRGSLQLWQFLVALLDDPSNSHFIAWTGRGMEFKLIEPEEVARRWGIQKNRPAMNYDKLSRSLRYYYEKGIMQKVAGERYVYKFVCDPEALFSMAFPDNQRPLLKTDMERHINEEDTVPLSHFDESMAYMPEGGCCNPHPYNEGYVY
# How it was run: as §1
Sequence,binding signal (FEV),binding signal (ETV5),binding signal (SPIC),binding signal (ELF4),binding signal (ELK4),binding signal (ETV2),binding signal (ELF3),binding signal (ETV1)
CGCCAA,"1.05 fold enrichment (6-mer frequency, TF over GST control)","1.02 fold enrichment (6-mer frequency, TF over GST control)","1.11 fold enrichment (6-mer frequency, TF over GST control)","1.09 fold enrichment (6-mer frequency, TF over GST control)","1.04 fold enrichment (6-mer frequency, TF over GST control)","1.03 fold enrichment (6-mer frequency, TF over GST control)","1.12 fold enrichment (6-mer frequency, TF over GST control)",–
GCCGAC,"1.14 fold enrichment (6-mer frequency, TF over GST control)","1.02 fold enrichment (6-mer frequency, TF over GST control)","1.34 fold enrichment (6-mer frequency, TF over GST control)","1.08 fold enrichment (6-mer frequency, TF over GST control)","1.15 fold enrichment (6-mer frequency, TF over GST control)","1.15 fold enrichment (6-mer frequency, TF over GST control)","1 fold enrichment (6-mer frequency, TF over GST control)","1.04 fold enrichment (6-mer frequency, TF over GST control)"
GCCCTC,"1.18 fold enrichment (6-mer frequency, TF over GST control)","1.12 fold enrichment (6-mer frequency, TF over GST control)","1.26 fold enrichment (6-mer frequency, TF over GST control)","1.3 fold enrichment (6-mer frequency, TF over GST control)","1.1 fold enrichment (6-mer frequency, TF over GST control)","1.27 fold enrichment (6-mer frequency, TF over GST control)","1.18 fold enrichment (6-mer frequency, TF over GST control)","1.18 fold enrichment (6-mer frequency, TF over GST control)"
CCCGGC,"1.16 fold enrichment (6-mer frequency, TF over GST control)","1.15 fold enrichment (6-mer frequency, TF over GST control)","1.11 fold enrichment (6-mer frequency, TF over GST control)","1.19 fold enrichment (6-mer frequency, TF over GST control)","1.27 fold enrichment (6-mer frequency, TF over GST control)","1.07 fold enrichment (6-mer frequency, TF over GST control)","1.01 fold enrichment (6-mer frequency, TF over GST control)","1.19 fold enrichment (6-mer frequency, TF over GST control)"
TGACAC,"1.11 fold enrichment (6-mer frequency, TF over GST control)","1.11 fold enrichment (6-mer frequency, TF over GST control)","1.07 fold enrichment (6-mer frequency, TF over GST control)","1.1 fold enrichment (6-mer frequency, TF over GST control)","1.18 fold enrichment (6-mer frequency, TF over GST control)","1.15 fold enrichment (6-mer frequency, TF over GST control)","1.14 fold enrichment (6-mer frequency, TF over GST control)","1.1 fold enrichment (6-mer frequency, TF over GST control)"
TGTGTT,"1.06 fold enrichment (6-mer frequency, TF over GST control)","1.06 fold enrichment (6-mer frequency, TF over GST control)","1.02 fold enrichment (6-mer frequency, TF over GST control)","1.16 fold enrichment (6-mer frequency, TF over GST control)","1.07 fold enrichment (6-mer frequency, TF over GST control)","1.19 fold enrichment (6-mer frequency, TF over GST control)","1.08 fold enrichment (6-mer frequency, TF over GST control)",–
CCGCGT,"1.13 fold enrichment (6-mer frequency, TF over GST control)","1.12 fold enrichment (6-mer frequency, TF over GST control)","1.12 fold enrichment (6-mer frequency, TF over GST control)","1.18 fold enrichment (6-mer frequency, TF over GST control)","1.24 fold enrichment (6-mer frequency, TF over GST control)","1.4 fold enrichment (6-mer frequency, TF over GST control)","1.16 fold enrichment (6-mer frequency, TF over GST control)","1.13 fold enrichment (6-mer frequency, TF over GST control)"
CGGATA,"2.83 fold enrichment (6-mer frequency, TF over GST control)","1.34 fold enrichment (6-mer frequency, TF over GST control)","1.2 fold enrichment (6-mer frequency, TF over GST control)","1.03 fold enrichment (6-mer frequency, TF over GST control)","1.16 fold enrichment (6-mer frequency, TF over GST control)","1.23 fold enrichment (6-mer frequency, TF over GST control)","1.31 fold enrichment (6-mer frequency, TF over GST control)","1.26 fold enrichment (6-mer frequency, TF over GST control)"
